From PubChem BioAssay
In the library only some 5.7% were active in any assay of this set; here they are far more common.
ssDAF-12 act = S. stercoralis DAF-12 nuclear receptor activators, primary screen, cell-based, luminescence, HEK293, GRIP1 co-expression, lit1-tk-luc; activation, % at 6.8 µM; 1% of 370,000 active; AID 652126, 2013; Nuclear hormone receptor DAF-12 (Strongyloides stercoralis); HEK293 ssDAF-12/GRIP1 lit1-tk-luc reporter; % of 3 µM dafachronic acid response;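 active = activation above the mean over all tested compounds plus 3 SD, cut at about 0.9% in these data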;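 also: 0% = DMSO-only wells and 100% = 3 µM delta7-dafachronic acid wells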
DAX1 inh-1 = DAX1 (NR0B1) inhibitors on StAR promoter, primary screen, cell-based, luminescence, SF-1 (NR5A1), full-length DAX-1; AID 652010, 2013; inhibition, % at 6.8 µM; 1.1% of 370,000 active; HEK293T StAR-luciferase reporter, SF-1/DAX-1 repression relief;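 active = inhibition above the mean over all tested compounds plus 3 SD, cut at about 3.6% in these data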;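 also: 0% = DAX-1 cells with DMSO and 100% = cells lacking DAX-1 with DMSO; higher inhibition means more luminescence from relief of DAX-1 repression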
hgDAF12 agonist = H. glycines DAF-12 receptor agonists, primary screen, cell-based, luminescence, HEK293, GAL4 fusion, UAS-luciferase | Nuclear hormone receptor DAF-12 (Heterodera glycines), GAL4 fusion | HEK293 GAL4-hgDAF12 UAS-luciferase reporter, agonist luminescence; normalized to butyrate control | activation, % at 6.8 µM | 1.8% of 370,000 active;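 active = activation above a cutoff set at the mean of all screened compounds plus 3 SD, cut at about 10% in these data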;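 also: 0% = DMSO wells and 100% = sodium butyrate wells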
DAX1 inh-2 = DAX1 (NR0B1) inhibitors, primary screen, cell-based, HEK293, Gal4-DAX1, luciferase luminescence; AID 504766, 2011; 0.99% of 340,000 active; HEK293 Gal4-DAX1 luciferase reporter; Nuclear receptor subfamily 0 group B member 1 (Homo sapiens), P51843; inhibition, % at 6.75 µM;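 active = inhibition above the mean over all tested compounds plus 3 SD, cut at about 4.2% in these data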;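 also: 0% = DAX1-transfected cells with DMSO and 100% = empty-vector control cells with DMSO; inhibition shows as a rise in luminescence from relieved DAX1 repression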
AHR activator = AHR activators, primary screen, cell-based, luminescence, luciferase reporter, human; AHR-responsive luciferase reporter cells; activation, % at 5 µM; 2.5% of 320,000 active; AID 2796, 2010; in the data active = activation above about 47%;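 also: 0% = vehicle wells and 100% = reference agonist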
hcDAF12 agonist = H. contortus DAF-12 nuclear receptor activators, primary screen, cell-based, luminescence, HEK293, lit1-tk-luc reporter | 1.4% of 370,000 active | HEK293 hcDAF-12 lit1-tk-luc reporter; 0% DMSO, 100% Δ7-dafachronic acid | AID 652067, 2013 | activation, % at 6.8 µM;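 active = activation above the mean of all tested compounds plus 3 SD, cut at about 5.5% in these data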;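 also: 100% = response to 3 µM Δ7-dafachronic acid high control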
AHR act cf = AHR activators, confirmation, cell-based, luminescence, luciferase reporter, human; activation, % at 9 µM; AID 2845, 2010; human cells, AHR-responsive luciferase reporter; 87% of 2,300 active; shares compounds with AHR activator; in the data active = activation above about 49%;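 also: HepG2 hepatoma cells carrying a DRE-driven firefly luciferase reporter; 0% = vehicle wells and 100% = reference agonist wells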
PXR act counter = human PXR activators, counter-screen for AHR activator project, cell-based, luciferase luminescence; activation, % at 11.6 µM; shares compounds with AHR activator; 88% of 2,300 active; cell-based PXR reporter; in the data active = activation above about 11%;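 also: human hepatoma DPX-2 cells expressing full-length human PXR; 0% = DMSO and 100% = reference agonist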
Target sequence (O75469 whole entry, looked up): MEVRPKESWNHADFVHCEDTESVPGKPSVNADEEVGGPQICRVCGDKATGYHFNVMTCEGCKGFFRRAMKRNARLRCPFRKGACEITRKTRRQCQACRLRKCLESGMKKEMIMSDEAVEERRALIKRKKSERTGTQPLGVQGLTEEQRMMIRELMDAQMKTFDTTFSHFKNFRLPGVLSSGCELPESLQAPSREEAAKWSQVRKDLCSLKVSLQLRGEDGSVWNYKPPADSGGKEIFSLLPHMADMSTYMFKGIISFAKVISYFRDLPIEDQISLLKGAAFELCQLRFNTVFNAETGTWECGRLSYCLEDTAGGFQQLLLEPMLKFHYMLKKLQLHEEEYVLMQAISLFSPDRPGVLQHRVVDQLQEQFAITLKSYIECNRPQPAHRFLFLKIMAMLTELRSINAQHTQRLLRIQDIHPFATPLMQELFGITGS
* = called active by the depositor; nt = no result given.

SMILES	ssDAF-12 act	DAX1 inh-1	hgDAF12 agonist	DAX1 inh-2	AHR activator	hcDAF12 agonist	AHR act cf	PXR act counter
NC(=O)c1oc2ccccc2c1NC(=O)c1ccc(F)cc1	0	-1	1	1	106*	2	77*	nt
Cc1noc(C)c1S(=O)(=O)N(CC(=O)Nc1ccc2c(c1)OCO2)c1ccc(C(C)C)cc1	0	0	0	3	80*	1	84*	159*
CCOc1ccc(Nc2nc3ccccc3n3nnnc23)cc1	-1	2	4	0	132*	2	85*	16*
O=C(O)Cn1cc(C(=S)N2CCOCC2)c2ccccc21	-1	0	-1	1	0	-2	nt	nt
Cc1ccc(S(=O)(=O)Nc2c(C)n(C)n(-c3ccccc3)c2=O)cc1C(=O)NCc1ccco1	-1	0	-2	1	nt	-1	nt	nt
CC(=C/c1ccccc1)/C=N/n1c(-c2ccco2)n[nH]c1=S	-2	0	-3	-1	-3	-1	nt	nt
COc1ccc(S(=O)(=O)N2CCN(c3ncccn3)CC2)cc1OC	-1	0	-3	0	4	0	nt	nt
CCCNC(=O)c1ccc(COc2ccc(CCC)cc2OC)o1	-1	0	-2	1	80*	-1	80*	41*
CCc1cc(C(=O)NNC(=S)Nc2cc(C)ccc2C)cs1	-1	0	-2	1	-1	-1	nt	nt
COc1ccc(/C=N/n2c(COc3ccccc3)n[nH]c2=S)cc1OC	-1	0	0	1	9	-2	nt	nt
CCOC(=O)c1sc(N/N=C/c2ccc(N(C)C)cc2)nc1C	-1	0	0	1	130*	1	86*	11*
FC(F)(F)c1cc(-c2ccccc2)nc(NCc2cccnc2)n1	-1	-1	1	-1	90*	-3	28	43*
O=C(NC(=S)Nc1ccc(F)c(Cl)c1)C1CC1	-1	0	2	2	93*	-2	95*	nt
CC1=NN(C(=O)c2c(Br)cnn2C)C(O)(C(F)(F)F)C1 (stereo unspecified)	-1	1	-1	0	2	0	nt	nt
Cc1cccc(NC2=C(NCCO)C(=O)c3ccccc3C2=O)c1	0	0	2	-2	113*	3	77*	65*
Nc1nc(-c2ccccc2)nc(-c2ccccc2O)n1	0	-1	4	0	84*	4	107*	13*
O=C(CSc1ncn[nH]1)N1N=C2/C(=C/c3ccccc3)CCCC2C1c1ccccc1 (stereo unspecified)	0	0	1	-2	98*	1	88*	74*
C/C(CC(=O)Nc1cc(Cl)ccc1Cl)=N\NC(=O)c1ccco1	0	2	8	1	91*	4	12	16*
CS(=O)(=O)Nc1cccc(-c2cnc3ccccc3n2)c1	0	1	9	4.3*	88*	6	120*	8
Cc1cnc(NC(=O)c2ccc(-c3nc4ccccc4s3)o2)s1	-1	1	2	0	89*	4	114*	14*
CCOC(=O)N1CCN(C(=O)CSCC(=O)Nc2nc(-c3ccc(C)cc3)cs2)CC1	-1	0	3	2	5	3	nt	nt
CCCCCC(=O)Nc1nc(C)c(-c2csc(Nc3cc(Cl)ccc3C)n2)s1	-1	0	2	1	109*	3	75*	27*
Cc1ccc(N(CC(=O)NCc2ccc3c(c2)OCO3)C(=O)c2csnn2)cc1	-1	0	3	-1	1	-2	nt	nt
CCc1noc(N)c1C(=O)Nc1ccc(F)c(Cl)c1	-1	1	1	-1	80*	0	109*	12*
COc1ccc(N=CC2=C(O)CC(c3ccccc3)CC2=O)c(OC)c1 (stereo unspecified)	-1	-2	2	1	116*	-1	104*	21*
SMILES	ssDAF-12 act	DAX1 inh-1	hgDAF12 agonist	DAX1 inh-2	AHR activator	hcDAF12 agonist	AHR act cf	PXR act counter
Cc1cccc(NC(=O)COC(=O)CSc2ccccc2)c1C	-1	2	1	0	-1	0	nt	nt
CCOC1=C2CN(S(=O)(=O)c3ccccc3)[C@@H](c3ccccc3)C[C@H]2[C@H]2C(=O)N(c3ccccc3)C(=O)[C@H]2C1	-1	-1	5	nt	nt	-1	nt	nt
O=C(CCn1c(=O)oc2ccccc21)Nc1nc2ccccc2s1	-1	-1	0	0	104*	1	82*	104*
CCCCNC(=O)CO/N=C(\C)c1cc2ccccc2o1	-1	1	5	-1	4	5	nt	nt
Cn1nnnc1SCCNC(=O)C1CCC(=O)N(Cc2ccc(Cl)cc2)C1 (stereo unspecified)	-1	0	0	-1	-5	-2	nt	nt
CC(=O)NC(Cc1cccc(C)c1)C(=O)NC1CCN(C(=O)NCc2ccccc2)CC1 (stereo unspecified)	-1	0	2	-1	nt	1	nt	nt
O=C(N/N=C\c1cn(-c2ccccc2)nc1-c1ccccc1)c1ccc2c(c1)OCO2	-1	0	2	0	-2	1	nt	nt
Cc1ccc(S(=O)(=O)NC(=O)C2(C)CCN2C(=O)CC2CCCCC2)nc1 (stereo unspecified)	-1	1	0	nt	nt	-1	nt	nt
CCCNc1nc(Cl)nc(Nc2ccc(Cl)cc2)n1	-1	0	0	0	127*	1	91*	nt
COc1ccc(/C=N/Nc2nncn2N)cc1Br	-1	-2	-13	1	88*	-3	41	12*
C=C(C)CNC(=O)CCc1nnc(C2(c3ccc(Cl)cc3)CCC2)o1	1	1	8	0	3	-1	nt	nt
Cc1c(C)n(C(=O)CN2CCC(C)CC2)c2ccccc12	-1	0	1	-1	83*	1	53*	15*
O=C(NC1CC1)C1=C[C@H](c2ccc(C(F)(F)F)cc2)C[C@H](OCCCCO)O1	-1	1	-1	1	100*	-1	46	14*
O=C(NN=C1CCC(c2ccccc2)CC1)c1ccccc1-n1cccc1 (stereo unspecified)	-1	0	-1	1	117*	-1	4	9
CCCc1nc(NCc2ccncc2)c2nnn(Cc3ccccc3F)c2n1	-1	-1	-3	-1	81*	-2	61*	116*
